PostGolgi ctrl: yeast control strain growth, post-Golgi counter-screen | hit rate 5% among 98,000 | inhibition, % at 10 µM | efflux-deficient yeast background strain, growth absorbance A615, 16 h
CYP2C9 inh: inhibitors of human CYP2C9; CYP2C9 Supersomes, luciferin-H conversion, luminescence; inhibition, % at 5 µM; hit rate 20% among 96,000;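 active = blocking of liver enzyme CYP2C9 beyond about 50% at 5 µM, limit read from the data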
Target sequence (P11712 whole entry, looked up): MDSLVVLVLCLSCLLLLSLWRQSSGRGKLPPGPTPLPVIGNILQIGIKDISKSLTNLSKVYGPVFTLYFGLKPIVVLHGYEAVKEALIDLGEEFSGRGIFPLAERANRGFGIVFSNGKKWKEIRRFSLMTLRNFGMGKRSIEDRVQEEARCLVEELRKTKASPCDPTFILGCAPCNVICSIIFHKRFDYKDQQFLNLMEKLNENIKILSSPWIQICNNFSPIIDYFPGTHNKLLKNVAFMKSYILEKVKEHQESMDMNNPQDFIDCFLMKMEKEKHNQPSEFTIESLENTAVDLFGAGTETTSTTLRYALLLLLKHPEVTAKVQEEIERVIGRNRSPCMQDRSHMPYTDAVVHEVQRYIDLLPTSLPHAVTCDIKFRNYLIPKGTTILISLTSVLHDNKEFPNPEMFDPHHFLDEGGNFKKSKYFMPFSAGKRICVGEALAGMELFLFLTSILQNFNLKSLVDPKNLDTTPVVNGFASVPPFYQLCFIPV
CYP2C9 activ: activators of human CYP2C9; P11712; AID 1024; recombinant CYP2C9, luciferin-H conversion, luminescence; active compounds read high; factor 1 = untreated enzyme, 0 = blocked; activation factor at 5 µM; hit rate 1.4% among 96,000;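 active = activation factor of 2 or more for CYP2C9 at a 5 µM dose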;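 also: 0 = sulfaphenazole-blocked wells and 1 = vehicle-only wells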
CYP2C19 inhib: blocks human cytochrome P450 2C19; P33261; CYP2C19 Supersomes, luciferin-H EGE luminescence, 30 min; inhibition, % at 5 µM; hit rate 21% among 96,000;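 active = CYP2C19 inhibition above a set limit at 5 µM in the primary screen, cut at about 50% in these data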;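 also: plate controls were negative control wells for no effect and 2.5 mM tranylcypromine positive control for full effect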
PostGolgi yeast: growth inhibition of a yeast mutant, post-Golgi transport screen. hit rate 0.9% among 98,000. AID 739. inhibition, % at 10 µM. post-Golgi transport phenotypic cell assay;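 also: yeast cells grown in 1536-well plates; yeast grown about 18 h at 30C before absorbance read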
CYP2C19 act: increases human CYP2C19 enzyme activity; recombinant CYP2C19, luciferin-H EGE luminescence; active compounds read high; 0 = fully inhibited enzyme, 1 = untreated enzyme; activation factor at 5 µM; 96,000 tested, under 10 active;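 active = activation factor of at least 2 at 5 µM in the primary screen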;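 also: 0 = wells with 2.5 mM tranylcypromine and 1 = vehicle-only wells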
* hit, by the source's call; / = no result shown. This is a sample that favours compounds with a hit; in the whole collection about 32% have one here. Rule as the data show it, unless noted: active = inhibition above about 30%; inactive = the rest.

SMILES	PostGolgi ctrl	CYP2C9 inh	CYP2C9 activ	CYP2C19 inhib	PostGolgi yeast	CYP2C19 act
O=c1[nH]c2cc3c(cc2cc1C(c1nnnn1C1CCCCC1)N1CCSCC1)OCCO3 (stereo not given)	17.1	/	/	/	-3.5	/
O=C(NCc1cccnc1)C1c2ccccc2C(=O)N1C1CCCC1 (stereo not given)	-5.4	32.5	0.7	74.7*	-2.2	0.3
O=C(Cc1c[nH]c2ccccc12)N1CCc2ccccc21	2.5	77.3*	0.2	91.6*	-15.3	0.1
Cc1cccc(N2CCN(S(=O)(=O)c3cnc[nH]3)CC2)c1C	6.5	96.7*	0	98.3*	1.5	0
CCCCNC(=O)CC(C(=O)N1CCc2ccccc21)n1ccnc1 (stereo not given)	7.0	34.3	0.7	73.5*	-2.8	0.3
NC(=O)CN(c1ccccc1)C1SC(=O)N(Cc2ccccc2)C1=O (stereo not given)	2.4	13.8	0.9	52.4*	-2.3	0.5
COc1ccc(OC)c2[nH]c(=O)c(CCNC(=O)c3ccc(S(=O)(=O)N(C)C)cc3)cc12	-2.9	33.1	0.7	3.4	23.1	1
O=C(Nc1nccs1)C1Cc2ccccc2CN1S(=O)(=O)c1ccc(F)cc1 (stereo not given)	22.2	35.4	0.6	60.9*	2.2	0.4
Cn1c(=O)c2c(SCc3cccnc3)nc(CC(C)(C)C)nc2n(C)c1=O	54.0*	97.8*	0	89.6*	6.4	0.1
COc1c2occc2c(OC)c2c(=O)cc(C(F)(F)C(F)(F)F)oc12	0.1	60.6*	0.4	98.1*	-2.7	0
O=C(CN1C(=O)C2CC=CCC2C1=O)NC1=NCCS1 (stereo not given)	11.8	2.3	1	-0.7	6.4	1
CC(C)(C)OC(=O)NNC1CC(=O)N(c2ccccc2F)C1=O (stereo not given)	2.6	4.9	1	6.6	21.3	0.9
Cc1noc(C)c1COC(=O)c1ccc2c(c1)OCO2	42.6*	36.5	0.6	36.4	-5.5	0.6
O=C(c1n[nH]c(=O)c2ccccc12)N1CCN(c2ccccc2Cl)CC1	49.9*	-5.3	1.1	22.6	-1.9	0.8
CC1=C(C(=O)Nc2ccccc2)C(c2ccco2)C(C#N)=C(SCC(=O)OC(C)C)N1 (stereo not given)	27.2	44.9	0.6	42.9	2.9	0.6
O=C(c1ccc(F)cc1)N1CCN(c2ccc([N+](=O)[O-])c(N3CCCCC3)c2)CC1	12.9	62.4*	0.4	19.0	-6.9	0.8
CCOc1cc(/C=C(/C#N)c2nc3ccccc3[nH]2)ccc1Oc1ccc([N+](=O)[O-])cn1	2.3	12.9	0.9	4.3	1.0	1
CCOCCCNS(=O)(=O)c1ccccc1	-7.6	1.1	1	60.4*	-12.4	0.4
COc1ccc(-n2nnc3c(SCC(=O)Nc4ccc5c(c4)OCCO5)ncnc32)cc1	21.2	40.5	0.6	9.5	3.6	0.9
CCOc1cc(C2/C(=C(/O)c3ccc(OC(C)C)cc3)C(=O)C(=O)N2CCCOC)ccc1O (stereo not given)	4.8	6.0	0.9	30.3	0.5	0.7
COc1ccc2nc(NC(C)=O)sc2c1	23.1	-0.7	1	3.5	16.0	1
Cn1c(SCc2cccc(Cl)c2)nc(C(F)(F)F)cc1=O	24.6	10.9	0.9	25.7	4.7	0.7
Cc1cc(C)cc(OCc2nnc(SCC(=O)OC(C)C)o2)c1	3.7	-25.9	1.3	59.7*	-8.4	0.4
CC(C)CCNC(=O)Cn1cc2c(n1)CCCCC2	3.8	48.8	0.5	6.2	-0.2	0.9
CCOC(=O)C1=C(C)N=C2SC(C)C(=O)N2C1/C=C/c1ccccc1OC (stereo not given)	8.0	79.8*	0.2	48.6	-6.0	0.5
SMILES	PostGolgi ctrl	CYP2C9 inh	CYP2C9 activ	CYP2C19 inhib	PostGolgi yeast	CYP2C19 act
CCCc1c(C)c2c(C)[nH]nc2oc1=O	1.4	-75.1	1.8	62.3*	-4.0	0.4
CCOC(=O)c1cc(-c2nnc(-c3ccc(Oc4ccccc4)cc3)o2)c(C)nc1C	3.6	62.8*	0.4	13.7	-0.2	0.9
Fc1ccc(Nc2nc(N3CCOCC3)c3ccccc3n2)cc1	/	74.2*	0.3	75.9*	/	0.2
Cc1ccc(-n2c(C)cc(C=C(C#N)C#N)c2C)cc1	12.5	27.2	0.7	41.7	4.1	0.6
COCCN(CC(=O)NCc1ccccc1)C(=O)CCC(=O)Nc1ccccn1	24.3	-4.6	1	0.1	4.2	1
COc1ccccc1NC(=O)CSc1nnc(-c2ccoc2C)n1CC1CCCO1 (stereo not given)	-3.3	11.3	0.9	14.2	-3.2	0.9
O=C(c1ccccc1CCc1ccccc1)N1CCOCC1	1.5	-11.3	1.1	39.7	1.3	0.6
O=C(Nc1ccccn1)[C@@H]1CCC(=O)N1C(=O)OCc1ccccc1	10.8	-12.5	1.1	43.2	2.7	0.6
COc1cc(S(=O)(=O)N2CCN(c3ccc(F)cc3)CC2)ccc1Cl	26.1	-34.8	1.3	1.7	0.6	1
O=C(Nc1nnc(C2CC2)s1)c1cccc(S(=O)(=O)N2CCc3ccccc32)c1	2.0	36.8	0.6	23.3	-6.2	0.8
CCCCn1c(=NC(=O)c2cccnc2)c(C#N)cc2c(=O)n3cccc(C)c3nc21	5.8	-2.0	1	0.8	-5.9	1
O=C(Nc1ccc(-c2noc(-c3cccs3)n2)cc1)c1cccnc1	3.6	/	/	/	-3.4	/
CCN1C(=O)NC2C1N(S(C)(=O)=O)CCN2S(C)(=O)=O (stereo not given)	10.7	-7.4	1.1	-4.3	1.3	1
CC(=O)c1cccc(NC(=O)CCS(=O)(=O)c2cccc3nsnc23)c1	33.5*	34.6	0.7	49.5	-2.5	0.5
COc1cccc(-c2nnc3sc(-c4ccccc4)nn23)c1	/	-0.2	1	11.9	/	0.9
O=C(CNS(=O)(=O)c1cccc2nsnc12)NCc1ccc(Cl)cc1	-4.0	52.1*	0.5	50.2*	-2.6	0.5
Cc1occc1C(=O)NNC(=O)C(c1ccccc1)c1ccccc1	7.4	41.0	0.6	19.7	-2.4	0.8
CCOc1ccc(NC2=NCC(=O)N2CCc2ccccc2)cc1	9.5	44.2	0.6	66.6*	-7.3	0.3
O=C(Nc1ccc(N2CCOCC2)cc1)Nc1ccc2nc(-c3ccco3)c(-c3ccco3)nc2c1	-1.8	/	/	/	-7.4	/
CC1(C)CC(=O)c2sc(NC(=O)C3CC3)nc2C1	36.1*	29.7	0.7	-0.4	4.8	1
COc1cc2c(C)nc3onc(-c4ccccc4)c3c2cc1OC	21.6	77.4*	0.2	54.5*	-7.3	0.5
O=C(CC(C(=O)N1CCc2ccccc21)n1ccnc1)NCC1CCCO1 (stereo not given)	-0.7	65.3*	0.3	35.4	9.2	0.6
CC(C)CC(=O)Nc1nc2c(c(=O)[nH]1)CCCC2	3.9	11.6	0.9	-3.1	-0.5	1
Cc1c(F)cccc1NC(=O)CSCC(=O)Nc1ccccc1	3.6	55.9*	0.4	56.0*	0.8	0.4
COCCn1c(SCC(=O)c2ccc3c(c2)OCCO3)nnc1C(C)C	6.8	-1.4	1	20.9	-4.6	0.8
Cn1nc(C(F)(F)F)c(C(=O)Nc2ccc(F)cc2F)c1Oc1cccc(Cl)c1	9.6	22.0	0.8	13.7	0.0	0.9
Cc1ccc2nc(N/N=C\c3ccc([N+](=O)[O-])o3)nc(-c3ccccc3)c2c1	98.7*	86.8*	0.1	72.9*	107.6*	0.3
